From the supplement of paper PMC12645437, “Orthogonal IMiD-Degron Pairs Induce Selective Protein Degradation in Cells” (ACS Chemical Biology, 2025)
In all, about 8,300 sequences were measured (“log2 fold change of degron read counts, EGFP-low vs EGFP+ sorted cells (limma voom), compound-induced degradation”: median about -1.1, highest 2% from about 3.2 on). The full list was thinned out, with the highest values kept by preference.

Target: T1, CRBN, Q96SW2
T1 chain: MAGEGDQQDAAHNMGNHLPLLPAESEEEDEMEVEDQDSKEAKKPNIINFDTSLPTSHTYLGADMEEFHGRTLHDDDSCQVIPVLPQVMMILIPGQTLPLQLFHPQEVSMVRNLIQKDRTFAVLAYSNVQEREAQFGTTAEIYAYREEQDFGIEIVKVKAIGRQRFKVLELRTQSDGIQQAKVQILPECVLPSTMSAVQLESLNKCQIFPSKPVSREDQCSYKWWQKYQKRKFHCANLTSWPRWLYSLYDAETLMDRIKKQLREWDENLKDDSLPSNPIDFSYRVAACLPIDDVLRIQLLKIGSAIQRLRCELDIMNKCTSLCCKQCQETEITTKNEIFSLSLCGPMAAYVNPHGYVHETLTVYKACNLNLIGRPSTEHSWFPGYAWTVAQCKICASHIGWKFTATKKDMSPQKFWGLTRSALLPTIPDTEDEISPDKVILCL
Test: log2 fold change of degron read counts, EGFP-low vs EGFP+ sorted cells (limma voom), compound-induced degradation; higher = more compound-induced degradation of the degron-EGFP fusion; degrons are variants of IKZF1/3 zinc finger 2; compound dose not given here
Settings: Jurkat, 18 h

[1] = compound: compound 19 (5-tert-butyl-thalidomide)
[2] = compound: compound 22 (5-morpholino-thalidomide)
[3] = compound: compound 33 (diphenyl IMiD analogue)
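Further: pooled lentiviral library of zinc finger degron-EGFP fusions in mCherry-positive Jurkat cells, FACS-sorted after compound exposure, with degron abundance counted by next-generation sequencing.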

B1: 46L_47C_49N_50Q_52G_53F_54R_55C_67L_, Q9UKT9 (peptide)
chain: LCCNQCGFRCTQKGNLLRHIKL
B1 was tested, and the “log2 fold change of degron read counts” value [1] was -1.39, the “log2 fold change of degron read counts” value [2] was -1.65 and the “log2 fold change of degron read counts” value [3] was -1.27. For the same sequence, the “log2 fold change of degron read counts” value (compound: thalidomide) was -1.01.

B2: 46F_47T_49E_50I_52G_53A_54F_55F_67L_, Q9UKT9 (peptide)
chain: FTCEICGAFFTQKGNLLRHIKL
B2 was tested, and the “log2 fold change of degron read counts” value [1] was -0.327, the “log2 fold change of degron read counts” value [2] was 0.0883 and the “log2 fold change of degron read counts” value [3] was 0.985. The “log2 fold change of degron read counts” value (compound: thalidomide) was 1.57.

B3: 46F_47D_49N_50I_52G_53A_54F_55F_67L_, Q9UKT9 (peptide)
chain: FDCNICGAFFTQKGNLLRHIKL
With B3 the “log2 fold change of degron read counts” value [1] was -1.62, the “log2 fold change of degron read counts” value [2] was -1.63 and the “log2 fold change of degron read counts” value [3] was -0.882. The “log2 fold change of degron read counts” value (compound: thalidomide) was -0.692.

B4: 46L_47D_49E_50I_52G_53F_54E_55C_67L_, Q9UKT9 (peptide)
chain: LDCEICGFECTQKGNLLRHIKL
For B4, the “log2 fold change of degron read counts” value [1] was -1.93, the “log2 fold change of degron read counts” value [2] was -2.68 and the “log2 fold change of degron read counts” value [3] was -2.74. For the same sequence, the “log2 fold change of degron read counts” value (compound: thalidomide) was -1.97.

B5: 46F_47G_49P_50I_52G_53A_54K_55F_67L_, Q9UKT9 (peptide)
chain: FGCPICGAKFTQKGNLLRHIKL
For B5, the “log2 fold change of degron read counts” value [1] was 3.59, the “log2 fold change of degron read counts” value [2] was 1.76 and the “log2 fold change of degron read counts” value [3] was -0.616. The “log2 fold change of degron read counts” value (compound: thalidomide) was 1.31.

B6: 46F_47M_49P_50I_52G_53A_54K_55F_67L_, Q9UKT9 (peptide)
chain: FMCPICGAKFTQKGNLLRHIKL
In the case of B6, the “log2 fold change of degron read counts” value [1] is reported as -0.0561, the “log2 fold change of degron read counts” value [2] is reported as 0.0581 and the “log2 fold change of degron read counts” value [3] is reported as 0.821. The “log2 fold change of degron read counts” value (compound: thalidomide) was 0.888.

B7: 46F_47M_49N_50I_52G_53A_54K_55F_67L_, Q9UKT9 (peptide)
chain: FMCNICGAKFTQKGNLLRHIKL
With B7 the “log2 fold change of degron read counts” value [1] was -1.58, the “log2 fold change of degron read counts” value [2] was -1.36 and the “log2 fold change of degron read counts” value [3] was -0.574. The “log2 fold change of degron read counts” value (compound: thalidomide) was -0.374.

B8: 46F_47A_49P_50I_52G_53A_54K_55F_67L_, Q9UKT9 (peptide)
chain: FACPICGAKFTQKGNLLRHIKL
For B8, the “log2 fold change of degron read counts” value [1] was 3.43, the “log2 fold change of degron read counts” value [2] was 1.44 and the “log2 fold change of degron read counts” value [3] was -1.12. The “log2 fold change of degron read counts” value (compound: thalidomide) was 0.992.

B9: 46F_47Y_49N_50I_52G_53A_54K_55F_67L_, Q9UKT9 (peptide)
chain: FYCNICGAKFTQKGNLLRHIKL
In the case of B9, the “log2 fold change of degron read counts” value [1] is reported as 1.97, the “log2 fold change of degron read counts” value [2] is reported as 2.19 and the “log2 fold change of degron read counts” value [3] is reported as -0.298. For the same sequence, the “log2 fold change of degron read counts” value (compound: thalidomide) was -0.655.

B10: 46F_47V_49P_50I_52G_53A_54K_55F_67L_, Q9UKT9 (peptide)
chain: FVCPICGAKFTQKGNLLRHIKL
With B10 the “log2 fold change of degron read counts” value [1] was -0.253, the “log2 fold change of degron read counts” value [2] was 1.93 and the “log2 fold change of degron read counts” value [3] was -0.152. The “log2 fold change of degron read counts” value (compound: thalidomide) was 2.45.

B11: 46F_47C_49P_50I_52G_53A_54K_55F_67L_, Q9UKT9 (peptide)
chain: FCCPICGAKFTQKGNLLRHIKL
For B11, the “log2 fold change of degron read counts” value [1] was 2.65, the “log2 fold change of degron read counts” value [2] was 2.05 and the “log2 fold change of degron read counts” value [3] was 0.122. The “log2 fold change of degron read counts” value (compound: thalidomide) was 2.09.

B12: 46F_47Q_49P_50I_52G_53A_54K_55F_67L_, Q9UKT9 (peptide)
chain: FQCPICGAKFTQKGNLLRHIKL
B12 was tested, and the “log2 fold change of degron read counts” value [1] was 0.535, the “log2 fold change of degron read counts” value [2] was 3 and the “log2 fold change of degron read counts” value [3] was 0.562. For the same sequence, the “log2 fold change of degron read counts” value (compound: thalidomide) was 3.44.

B13: 46F_47T_49P_50I_52G_53A_54K_55F_67L_, Q9UKT9 (peptide)
chain: FTCPICGAKFTQKGNLLRHIKL
B13 was tested, and the “log2 fold change of degron read counts” value [1] was 0.0311, the “log2 fold change of degron read counts” value [2] was 2.04 and the “log2 fold change of degron read counts” value [3] was -0.046. For the same sequence, the “log2 fold change of degron read counts” value (compound: thalidomide) was 2.35.

B14: 46F_47N_49P_50I_52G_53A_54K_55F_67L_, Q9UKT9 (peptide)
chain: FNCPICGAKFTQKGNLLRHIKL
With B14 the “log2 fold change of degron read counts” value [1] was 2.07, the “log2 fold change of degron read counts” value [2] was 0.6 and the “log2 fold change of degron read counts” value [3] was -1.08. For the same sequence, the “log2 fold change of degron read counts” value (compound: thalidomide) was 0.72.

B15: 46F_47S_49P_50I_52G_53A_54K_55F_67L_, Q9UKT9 (peptide)
chain: FSCPICGAKFTQKGNLLRHIKL
B15 was tested, and the “log2 fold change of degron read counts” value [1] was 2.33, the “log2 fold change of degron read counts” value [2] was 1.67 and the “log2 fold change of degron read counts” value [3] was -0.456. The “log2 fold change of degron read counts” value (compound: thalidomide) was 1.28.

B16: 46F_47Q_49N_50I_52G_53A_54K_55F_67L_, Q9UKT9 (peptide)
chain: FQCNICGAKFTQKGNLLRHIKL
B16 was tested, and the “log2 fold change of degron read counts” value [1] was -1.16, the “log2 fold change of degron read counts” value [2] was 1.71 and the “log2 fold change of degron read counts” value [3] was -0.442. For the same sequence, the “log2 fold change of degron read counts” value (compound: thalidomide) was 3.26.

B17: 46F_47W_49N_50V_52G_53A_54P_55F_67L_, Q9UKT9 (peptide)
chain: FWCNVCGAPFTQKGNLLRHIKL
B17 was tested, and the “log2 fold change of degron read counts” value [1] was 1.34, the “log2 fold change of degron read counts” value [2] was 1.28 and the “log2 fold change of degron read counts” value [3] was 0.648. For the same sequence, the “log2 fold change of degron read counts” value (compound: thalidomide) was -0.594.

B18: 46F_47N_49N_50Q_52G_53R_54A_55F_67L_, Q9UKT9 (peptide)
chain: FNCNQCGRAFTQKGNLLRHIKL
In the case of B18, the “log2 fold change of degron read counts” value [1] is reported as -2.53, the “log2 fold change of degron read counts” value [2] is reported as -3 and the “log2 fold change of degron read counts” value [3] is reported as -2.84. For the same sequence, the “log2 fold change of degron read counts” value (compound: thalidomide) was -2.82.

B19: 46F_47L_49N_50Q_52G_53R_54K_55F_67L_, Q9UKT9 (peptide)
chain: FLCNQCGRKFTQKGNLLRHIKL
In the case of B19, the “log2 fold change of degron read counts” value [1] is reported as -3.07, the “log2 fold change of degron read counts” value [2] is reported as -2.98 and the “log2 fold change of degron read counts” value [3] is reported as -2.46. The “log2 fold change of degron read counts” value (compound: thalidomide) was -1.94.

B20: 46F_47T_49E_50V_52G_53A_54D_55F_67L_, Q9UKT9 (peptide)
chain: FTCEVCGADFTQKGNLLRHIKL
For B20, the “log2 fold change of degron read counts” value [1] was -1.27, the “log2 fold change of degron read counts” value [2] was -0.646 and the “log2 fold change of degron read counts” value [3] was -0.114. For the same sequence, the “log2 fold change of degron read counts” value (compound: thalidomide) was 0.571.

B21: 46F_47W_49D_50V_52G_53A_54F_55F_67L_, Q9UKT9 (peptide)
chain: FWCDVCGAFFTQKGNLLRHIKL
For B21, the “log2 fold change of degron read counts” value [1] was 0.953, the “log2 fold change of degron read counts” value [2] was 1.36 and the “log2 fold change of degron read counts” value [3] was -0.00384. The “log2 fold change of degron read counts” value (compound: thalidomide) was -1.88.

B22: 46F_47E_49N_50V_52G_53A_54I_55F_67L_, Q9UKT9 (peptide)
chain: FECNVCGAIFTQKGNLLRHIKL
With B22 the “log2 fold change of degron read counts” value [1] was -2.34, the “log2 fold change of degron read counts” value [2] was -1.7 and the “log2 fold change of degron read counts” value [3] was -0.347. The “log2 fold change of degron read counts” value (compound: thalidomide) was 0.492.

B23: 46F_47V_49E_50Q_52G_53A_54I_55F_67L_, Q9UKT9 (peptide)
chain: FVCEQCGAIFTQKGNLLRHIKL
In the case of B23, the “log2 fold change of degron read counts” value [1] is reported as -2.11, the “log2 fold change of degron read counts” value [2] is reported as -2.38 and the “log2 fold change of degron read counts” value [3] is reported as -0.483. The “log2 fold change of degron read counts” value (compound: thalidomide) was -1.05.

B24: 46F_47H_49P_50I_52G_53A_54K_55F_67L_, Q9UKT9 (peptide)
chain: FHCPICGAKFTQKGNLLRHIKL
B24 was tested, and the “log2 fold change of degron read counts” value [1] was 2.6, the “log2 fold change of degron read counts” value [2] was 2.09 and the “log2 fold change of degron read counts” value [3] was -0.0644. For the same sequence, the “log2 fold change of degron read counts” value (compound: thalidomide) was 0.674.

B25: 46F_47R_49P_50I_52G_53A_54K_55F_67L_, Q9UKT9 (peptide)
chain: FRCPICGAKFTQKGNLLRHIKL
For B25, the “log2 fold change of degron read counts” value [1] was -0.704, the “log2 fold change of degron read counts” value [2] was 0.123 and the “log2 fold change of degron read counts” value [3] was 0.417. The “log2 fold change of degron read counts” value (compound: thalidomide) was 0.809.

B26: 46F_47W_49P_50I_52G_53A_54K_55F_67L_, Q9UKT9 (peptide)
chain: FWCPICGAKFTQKGNLLRHIKL
For B26, the “log2 fold change of degron read counts” value [1] was 2.94, the “log2 fold change of degron read counts” value [2] was 3.43 and the “log2 fold change of degron read counts” value [3] was 1.1. The “log2 fold change of degron read counts” value (compound: thalidomide) was 0.827.

B27: 46F_47F_49D_50Q_52G_53A_54N_55F_67L_, Q9UKT9 (peptide)
chain: FFCDQCGANFTQKGNLLRHIKL
For B27, the “log2 fold change of degron read counts” value [1] was -0.567, the “log2 fold change of degron read counts” value [2] was -0.255 and the “log2 fold change of degron read counts” value [3] was -1.24. For the same sequence, the “log2 fold change of degron read counts” value (compound: thalidomide) was -2.4.

B28: 46F_47S_49D_50V_52G_53A_54P_55F_67L_, Q9UKT9 (peptide)
chain: FSCDVCGAPFTQKGNLLRHIKL
B28 was tested, and the “log2 fold change of degron read counts” value [1] was 0.883, the “log2 fold change of degron read counts” value [2] was -0.0159 and the “log2 fold change of degron read counts” value [3] was -0.896. For the same sequence, the “log2 fold change of degron read counts” value (compound: thalidomide) was -0.557.
